The source of these data is PubChem BioAssay (NCI).

Some test systems named below: NCI-H23 lung; NCI-H226 lung; NCI-H322M lung; HOP-62 NSCLC; HOP-92 NSCLC; NCI-H522 lung; A549/ATCC NSCLC; 786-0 renal; COLO 205 colon; DU-145 prostate; K-562 leukemia; MALME-3M melanoma; MDA-MB-231 breast; SF-268 CNS; SF-295 CNS; SF-539 CNS; UACC-257 melanoma; RXF 393 renal; M14 melanoma; NCI-H460 lung.
Assay in all cases: NCI-60 one-dose screen, 48 h (100 = growth as untreated, 0 = no growth, -100 = all killed)
Holding throughout (details): 10 µM unless noted

The panel holds about 83,000 compounds, 20% with a hit somewhere; the sample as a whole holds those more often.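 96-well plates, one dose, 48 hours. Percent growth reported; active if below 10.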 Values without a mark were called inactive. Calls of active or inactive are those of the source.

Consider `COc1ccc(/C=C2\COc3ccc(O)c(O)c3C2=O)c(OC)c1`, for which the growth with NCI-H23 lung was 78.8%; in the assay on NCI-H226 lung, 92.4%; with NCI-H322M lung, 73.7%; in the assay with HOP-62 NSCLC, 72.9%; in the assay on HOP-92 NSCLC it was 91.5%; in the assay with NCI-H522 lung, -17% (active). Also, the growth with A549/ATCC NSCLC was 62.9%; with 786-0 renal, 61.1%; with COLO 205 colon, 107%; in the assay on DU-145 prostate, 67.2%; with K-562 leukemia it was 14%; with MALME-3M melanoma, 32.9%. Moreover, the growth was 56.6% in the assay with MDA-MB-231 breast; 54.8% in the assay with SF-268 CNS; 95.6% with SF-295 CNS; 49.5% with SF-539 CNS; 54.4% with UACC-257 melanoma.

On to `Cl.Fc1c[c-]c(-c2ccccn2)c(F)c1.[Pt].c1ccc([PH+](c2ccccc2)c2ccccc2[PH+](c2ccccc2)c2ccccc2)cc1`, for which the growth is -84.6% (active) in the assay with NCI-H23 lung; -70% (active) with NCI-H226 lung; -99.4% (active) in the assay with NCI-H322M lung; -62.2% (active) with HOP-62 NSCLC; -68% (active) in the assay with HOP-92 NSCLC; -63% (active) in the assay with NCI-H522 lung. Also, the growth was -68.9% (active) in the assay with A549/ATCC NSCLC; -73.9% (active) in the assay with 786-0 renal; -98.9% (active) with DU-145 prostate; 0.976% (active) in the assay with K-562 leukemia; -83.8% (active) in the assay on MALME-3M melanoma; -93.3% (active) with MDA-MB-231 breast. For the same compound, the growth with RXF 393 renal was -86.8% (active); in the assay on SF-268 CNS, -72.3% (active); in the assay with SF-295 CNS, -90.8% (active); in the assay on SF-539 CNS, -93.6% (active); with UACC-257 melanoma, -71.8% (active); in the assay with M14 melanoma, -72.5% (active).

As for `Cc1nc(Nc2ccc(NC(=S)Nc3ccccc3)cc2)nc2nc(Nc3cccc(Cl)c3)[nH]c(=O)c12`, the growth with NCI-H23 lung was 92.4%; in the assay on NCI-H226 lung it was 99.2%; in the assay on NCI-H322M lung, 183%; in the assay with HOP-62 NSCLC, 91.7%; with HOP-92 NSCLC, 60.4%; with NCI-H522 lung it was 34.4%. Moreover, the growth in the assay with A549/ATCC NSCLC was 86.1%; in the assay on 786-0 renal, 98.7%; in the assay on COLO 205 colon it was 122%; with DU-145 prostate it was 123%; in the assay with K-562 leukemia, 71.8%; in the assay on MALME-3M melanoma, 120%. The growth is 84.7% in the assay on MDA-MB-231 breast; -12.9% (active) in the assay on RXF 393 renal; 104% in the assay on SF-268 CNS; 116% in the assay on SF-295 CNS; 67.5% in the assay with SF-539 CNS; 98.9% in the assay with UACC-257 melanoma.

Turning to `OC(c1cccc(OCc2ccccc2)c1)c1nnc(-c2ccccc2)o1` (centres undefined), the growth in the assay with NCI-H23 lung is 83%; in the assay with NCI-H226 lung, 66.9%; in the assay on NCI-H322M lung it was 120%; in the assay with HOP-62 NSCLC it was 107%; with HOP-92 NSCLC, 80.9%; in the assay with NCI-H522 lung it was 79.2%. The growth in the assay on A549/ATCC NSCLC was 95.1%; in the assay on 786-0 renal, 100%; in the assay with DU-145 prostate, 107%; in the assay with K-562 leukemia, 91%; in the assay on MALME-3M melanoma it was 92.1%; with MDA-MB-231 breast it was 89.9%. The growth is 95.5% with RXF 393 renal; 95.3% with SF-268 CNS; 64% in the assay on SF-295 CNS; 93.1% in the assay with SF-539 CNS; 94.5% in the assay on UACC-257 melanoma; 105% in the assay with M14 melanoma.

As for `CCN(CC)CCCNC(=O)c1ccc(N)cc1`, the growth was 101% in the assay with NCI-H23 lung; 101% in the assay on NCI-H226 lung; 94.7% with NCI-H322M lung; 98.5% in the assay on HOP-62 NSCLC; 101% with HOP-92 NSCLC; 101% with NCI-H522 lung. In addition, the growth in the assay with A549/ATCC NSCLC is 105%; in the assay with 786-0 renal, 100%; in the assay with K-562 leukemia, 35.8%; in the assay on MALME-3M melanoma, 94.3%; in the assay with MDA-MB-231 breast, 104%; with RXF 393 renal it was 110%. Moreover, the growth with SF-268 CNS is 102%; with SF-295 CNS, 99.3%; in the assay on SF-539 CNS, 106%; with UACC-257 melanoma it was 92.9%; in the assay with M14 melanoma it was 98.7%.

On to `CC(=O)Nc1ccc(-c2cc3c(NCc4ccc(F)cc4)ncnc3s2)cc1`, for which the growth with NCI-H23 lung is 77.5%; in the assay on NCI-H226 lung, 78.4%; in the assay on NCI-H322M lung it was 82.7%; in the assay with HOP-62 NSCLC it was 58%; in the assay with HOP-92 NSCLC it was 76%; in the assay on NCI-H522 lung, 56.6%. The growth in the assay on A549/ATCC NSCLC is 83.9%; in the assay with 786-0 renal, 82.7%; with COLO 205 colon, 106%; in the assay on DU-145 prostate it was 86.3%; in the assay on K-562 leukemia, 86.8%; with MALME-3M melanoma, 59.5%. For the same compound, the growth in the assay with MDA-MB-231 breast was 83%; with SF-268 CNS, 68%; in the assay on SF-295 CNS, 82.6%; in the assay with SF-539 CNS, 56.6%; with UACC-257 melanoma it was 86.8%.

On to `CC(=O)c1sc(-c2ccccc2)cc1N`, for which the growth is 101% in the assay on NCI-H23 lung; 96.6% in the assay on NCI-H226 lung; 94.4% with HOP-62 NSCLC; 102% with NCI-H460 lung; 97.7% in the assay on HOP-92 NSCLC; 72.5% with NCI-H522 lung. Also, the growth is 76% in the assay on A549/ATCC NSCLC; 92.7% in the assay with 786-0 renal; 109% with COLO 205 colon; 102% in the assay on DU-145 prostate; 112% in the assay with MALME-3M melanoma; 99.6% in the assay on MDA-MB-231 breast. The growth was 107% in the assay on RXF 393 renal; 104% with SF-268 CNS; 99.7% with SF-295 CNS; 97.1% in the assay on SF-539 CNS; 90.6% in the assay on UACC-257 melanoma.

For `CCn1nc(C#Cc2c(C)ccc3c(Nc4ccc(Cl)cc4)nccc23)c2c(N)ncnc21`, the growth in the assay with NCI-H23 lung was 18.4%; with NCI-H226 lung, 14.8%; in the assay on HOP-62 NSCLC, -0.0802% (active); in the assay with HOP-92 NSCLC, 13.6%; in the assay on NCI-H522 lung, -15.4% (active); with A549/ATCC NSCLC, 16.8%. The growth in the assay on 786-0 renal was 14.1%; in the assay with DU-145 prostate it was 34.9%; in the assay with K-562 leukemia, 12.8%; in the assay on MALME-3M melanoma, -40.6% (active); in the assay on MDA-MB-231 breast, 8.63% (active); in the assay on RXF 393 renal, -4.58% (active). The growth with SF-268 CNS was 17.5%; in the assay with SF-295 CNS it was 4.88% (active); in the assay on SF-539 CNS, -31.6% (active); with UACC-257 melanoma, -9.69% (active); in the assay with M14 melanoma, 5.1% (active).
